# Inconclusive results are not listed. Entries that show only a call come without a potency. Unmarked numbers belong to inactive results. Activity calls are given as the source filed them. The call rests on the fitted dose curve; in most records, active means well fitted inhibition curve with a large enough effect; inconclusive means small, poorly fitted or top-dose-only effect; inactive means no such curve, though single readings can be large or run the other way.
# Test: Primary qHTS for small molecule stabilizers of the endoplasmic reticulum resident proteome: Secreted ER Calcium Modulated Protein (SERCaMP) assay (AID 1508630)
# Conditions: SH-SY5Y GLuc-SERCaMP (Gaussia luciferase released on ER calcium loss) secretion, thapsigargin, luminescence; series mostly up to 38.4 µM; activity change, negative = inhibition: at the top concentration
# Excerpt: Assay Provider: Brandon K. Harvey Ph.D.
# National Institute on Drug Abuse, National Institutes of Health, Baltimore, MD
# Endoplasmic reticulum (ER) dysregulation is associated with human pathologies including neurodegenerative, cardiovascular, muscular, and diabetic conditions. Maintenance of ER calcium is critical for functions of the ER and its depletion can lead to loss of ER resident proteins, in a process termed exodosis. Therapeutic compounds capable of attenuating the redistribution of ER proteins under pathological conditions may slow or stop disease progression. To identify such compounds, we performed a quantitative high-throughput screen (qHTS) using the SERCaMP assay, which monitors secretion of ER resident proteins triggered by calcium depletion.
# SERCaMP was initially developed as a reporter of ER calcium homeostasis using a Gaussia luciferase with a modified signal peptide and carboxy-terminus (GLuc-SERCaMP), modifications that confer secretion of the reporter in response to ER calcium depletion (Henderson et al., 2014). The assay was used to screen 9,501 compounds, including a collection of drugs approved by the FDA (US), EMA (EU), NHI (Japan), and HC (Canada) regulatory agencies (Huang et al., 2011). Since the SERCaMP reporter reflects the exodosis phenomenon (Trychta et al., 2018a), compounds identified in the screen have the potential to prevent exodosis by different mechanisms such as stabilizing ER calcium or augmenting ERS retrieval.
# 1. Henderson, M.J., Wires, E.S., Trychta, K.A., Richie, C.T., and Harvey, B.K. (2014). SERCaMP: a carboxy-terminal protein modification that enables monitoring of ER calcium homeostasis. Mol Biol Cell 25, 2828-2839.
# 2. Huang, R., Southall, N., Wang, Y., Yasgar, A., Shinn, P., Jadhav, A., Nguyen, D.T., and Austin, C.P. (2011). The NCGC pharmaceutical collection: a comprehensive resource of clinically approved drugs enabling repurposing and chemical genomics. Sci Transl Med 3, 80ps16.
# 3. Trychta, K.A., Back, S., Henderson, M.J., and Harvey, B.K. (2018a). KDEL Receptors Are Differentially Regulated to Maintain the ER Proteome under Calcium Deficiency. Cell Rep 25, 1829-1840 e1826.
# SEQUENCE No. (1, 2, 3, etc.); […] (e.g., Cells, Incubation, Reagent, etc.); VALUE and DESCRIPTION.
# 1; Reagent; 5 uL; 1000 SH-SY5Y cells per wells
# 3; Compound; 23 nL; Control inhibitor / compound library
# 5; Reagent; 100 nM; Thapsigargin
# 7; Reagent; 1 uL; 0.5x coelenterazine
# 8; Detection; Luminescence; ViewLux imaging system
# NOTES (numbers refer to sequence above)
# 1; SH-SY5Y human neuroblastoma cells stably expressing GLuc-SERCaMP (SH-SY5Y-GLuc-ASARTDL) cells were seeded in 1,536 well white tissue culture treated plates (Corning, Cat# 7464) in DMEM-high glucose-sodium pyruvate (ThermoFisher Scientific, Cat #10569) supplemented with 10% bovine growth serum (Hyclone), 10 U/ml penicillin (Gibco), 10 ug/ml streptomycin (Gibco), and 20 mM HEPES.
# 2; Assay plates were incubated for 5 hour at 37C in a humidified incubator containing 5% CO2.
# 3; qHTS libraries (23 nl, final concentrations of 1.53 uM, 7.67 uM, 38.3 uM) or controls (neutral control: DMSO, positive control: dantrolene) were added using a Kalypsis pin-tool Robotic System equipped with 1536 pinheads.
# 4; Cells were then incubated for 16 hours at 37C, 5% CO2.
# 5; Thapsigargin was added at 100 nM to deplete ER calcium stores.
# 6; Cells were incubated for 4 hour (37 °C, 5% CO2)
# 7; Gaussia luciferase in the medium was measured by adding 1 ul of 0.5x coelenterazine (final concentration 0.07x) prepared in Gaussia Luciferase Glow Assay Buffer (Pierce), without addition of the Cell Lysis Buffer Reagent.
# 8; Luminescence was measured using a ViewLux […] CCD imaging system (Perkin Elmer) equipped with clear filters. […] The same controls were also used for the calculation of the Z' factor, a measure of assay quality control, as previously described (Zhang et al., 1999). […]
SMILES,"activity change, negative = inhibition",Potency
CN1CCC(=C2c3ccccc3CC(=O)c3sccc32)CC1,187%,–
CC1(C)O[C@H]2CC(=O)OC[C@]23[C@H]2CC[C@@]4(C)[C@H](c5ccoc5)OC(=O)[C@H]5O[C@]54[C@]2(C)C(=O)C[C@@H]13,–,inactive
Cn1ccc2cc3c(cc21)CCN3C(=O)Nc1cccnc1,–,inactive
CN(C)CCCN1c2ccccc2CCc2ccc(Cl)cc21,-5.64%,–
CC1COc2c(N3CCN(C)CC3)c(F)cc3c(=O)c(C(=O)O)cn1c23 (stereo not given),–,inactive
OCCN1CCN(CCCN2c3ccccc3Sc3ccc(C(F)(F)F)cc32)CC1,–,inactive
CCN1CCCC1CNC(=O)c1cc(S(=O)(=O)CC)c(N)cc1OC (stereo not given),–,inactive
COC(=O)Nc1nc2ccc(C(=O)c3cccs3)cc2[nH]1,–,inactive
NC(CO)C(=O)NNCc1ccc(O)c(O)c1O (stereo not given),–,inactive
CC(=O)OCC(CCn1cnc2cnc(N)nc21)COC(C)=O,–,inactive
Cc1cc(C(C)(C)C)cc(C)c1CC1=NCCN1,–,inactive
CC(C)NCC(O)COc1ccc(CCOCC2CC2)cc1 (stereo not given),–,inactive
CCCNCC(O)COc1ccccc1C(=O)CCc1ccccc1 (stereo not given),-5.57%,–
Cc1cc(C(C)(C)C)c(O)c(C)c1CC1=NCCN1,–,inactive
COc1cc2c(c(OC)c1OC)-c1ccc(OC)c(=O)cc1[C@@H](NC(C)=O)CC2,–,inactive
CS(=O)(=O)CCNCc1ccc(-c2ccc3ncnc(Nc4ccc(OCc5cccc(F)c5)c(Cl)c4)c3c2)o1,0%,–
CC1(CN2CCC(n3c(=O)[nH]c4ccccc43)CC2)OCc2ccccc2-n2cccc21 (stereo not given),0%,–
NCCc1cnc[nH]1,–,inactive
NC12CC3CC(CC(C3)C1)C2,–,inactive
CCOC(=O)C(C)(C)Oc1ccc(Cl)cc1,–,inactive

SMILES,"activity change, negative = inhibition",Potency
CNCCCC12CCC(c3ccccc31)c1ccccc12,–,inactive
O=c1c(O)c(-c2ccc(O)c(O)c2)oc2cc(O)cc(O)c12,–,inactive
O=c1c(-c2ccc(O)cc2)coc2cc(O)cc(O)c12,–,inactive
CCC1(c2ccccc2)C(=O)NCNC1=O,–,inactive
Cc1ccc(-c2cc(C(F)(F)F)nn2-c2ccc(S(N)(=O)=O)cc2)cc1,–,inactive
COc1ccccc1OCC(O)CN1CCN(CC(=O)Nc2c(C)cccc2C)CC1 (stereo not given),–,inactive
Cc1cn([C@H]2C[C@H](N=[N+]=[N-])[C@@H](CO)O2)c(=O)[nH]c1=O,–,inactive
COc1ccc(CCN(C)CCCC(C#N)(c2ccc(OC)c(OC)c2)C(C)C)cc1OC (stereo not given),0% [at 76.3 µM],–
O=C1Cc2cc(CCN3CCN(c4nsc5ccccc45)CC3)c(Cl)cc2N1,–,inactive
CN(Cc1cnc2nc(N)nc(N)c2n1)c1ccc(C(=O)N[C@@H](CCC(=O)O)C(=O)O)cc1,–,inactive
CN1C2CCC1CC(OC(=O)C(CO)c1ccccc1)C2 (stereo not given),-27.9%,–
COc1ccccc1N1CCN(CC(O)COc2cccc3ccccc23)CC1 (stereo not given),–,inactive
CN1C(C(=O)Nc2ccccn2)=C(O)c2ccccc2S1(=O)=O,–,inactive
NCCS(=O)(=O)O,–,inactive
CC(COc1ccccc1)N(CCCl)Cc1ccccc1 (stereo not given),–,inactive
C[C@](N)(Cc1ccc(O)c(O)c1)C(=O)O,221%,–
COc1ccc2[nH]cc(CCNC(C)=O)c2c1,–,inactive
Cc1cn([C@H]2C=C[C@@H](CO)O2)c(=O)[nH]c1=O,–,inactive
CCc1cccc2c3c([nH]c12)C(CC)(CC(=O)O)OCC3 (stereo not given),–,inactive
Nc1ccn([C@H]2CC[C@@H](CO)O2)c(=O)n1,–,inactive
